Measurements as given in PubChem BioAssay (NCATS).
Inconclusive results are not listed. Entries that show only a call come without a potency. The source made the active and inactive calls. Unless noted, calls follow the shape of the dose curve; as a rule, active = well fitted curve in the direction sought with a large enough effect; inconclusive = small, poorly fitted or top-dose-only effect, or another doubt; inactive = no such curve, though single readings can be large; an effect the other way counts as inactive or inconclusive.

Key:
[1] = Cytometric Cell-Based qHTS for Inhibitors of the mTORC1 Signaling Pathway in MEF (Tsc2-/-, p53-/-) Cells (AID 2660);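 also: percent of cells above a phospho-rpS6 to PI ratio cutoff in each well; series mostly up to about 38 µM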
Outline: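 Readout: Alexa-488 phospho-rpS6 (Ser235/236) intensity divided by PI intensity, thresholded against 7.5 nM rapamycin wells and reported as % positive cells. PI cell count served as the viability measure. Compound exposure was 24 hrs at 37 degree Celsius.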

[2] = High Content Imaging Cell-Based qHTS for Inhibitors of the mTORC1 Signaling Pathway in MEF (Tsc2-/-, p53-/-) Cells (AID 2666);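 also: percent of cells scored positive for phospho-rpS6 Ser235/236 immunostaining by imaging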
Outline: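 Phospho-rpS6 (Ser235/236) immunofluorescence, normalized and scored as % positive cells using rapamycin and DMSO controls, was read in empty-vector Tsc2-/-, p53-/- MEFs after 24 h compound exposure at 37 C; propidium iodide counted cells.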

[3] = High Content Imaging Cell-Based qHTS for Inhibitors of the mTORC1 Signaling Pathway in MEF Cells (AID 2667); also: potency is read from the fitted curve at half-maximal effect
Outline: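 WT MEFs (Tsc2-/-, p53-/- re-expressing Tsc2), in DMEM + 10% FBS, were treated with compound for 24 h at 37 C. Cells were then fixed and stained for phospho-rpS6 Ser235/236 with propidium iodide as cell count. Values are % positive cells, with thresholds set against rapamycin-treated cells.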

[4] = Cytometry Cell-Based qHTS for Inhibitors of the mTORC1 Signaling Pathway in MEF cells (AID 2668);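 also: Tsc2-/- p53-/- mouse embryonic fibroblasts stably re-expressing wild-type Tsc2; percent cells positive for phospho-rpS6 Ser235/236 relative to propidium iodide stain; series mostly up to about 38 µM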
Outline: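 MEFs (Tsc2-/-, p53-/- stably expressing WT Tsc2) treated 24 h at 37 degree Celsius, fixed, stained with Alexa-488 anti-phospho-rpS6 Ser235/236 and propidium iodide; Acumen laser scanning. Reported as % positive cells, phospho-S6 normalized to PI.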

[5] = target: DNA polymerase III PolC-type (Bacillus subtilis (strain 168)) (UniProt P13267); assay: qHTS Validation Assay for the Inhibitors of DNA Replication in Gram-Positive Bacteria (AID 485295); also: potency is read from the fitted curve at half-maximal effect
Outline: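 Reconstituted B. subtilis Pol III holoenzyme (PolC, beta clamp, SSB, primase) preincubated with compound, then M13Gori single-stranded circular template with dNTPs/NTPs added; room temperature reaction. Stopped with EDTA/PicoGreen; dsDNA fluorescence read, EDTA as full-inhibition control.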

[6] = target: Tumor susceptibility gene 101 protein (Homo sapiens) (UniProt Q99816); assay: qHTS Validation Assay for Iinhibitors of HIV-1 Budding by Blocking the Interaction of PTAP/TSG101 (AID 485342; calls by dose curve)
Outline: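 Tsg101 binding domain (10 uM) with FITC-labeled PTAP peptide (50 nM) in HEPES pH 7.5 buffer, 20 min at r.t. with compounds. Binding measured by fluorescence polarization.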

[7] = qHTS Validation Assay to Find Inhibitors of Chronic Active B-Cell Receptor Signaling (AID 485345; active = well fitted curve in the direction sought with a large enough effect in the main read-out, with a control signal flat, not every such curve was filed as active)
Outline: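 TMD8 ABC-DLBCL cells stably carrying doxycycline-inducible IkappaBalpha–green luciferase fusion plus unfused red luciferase; compounds 46 uM to 3 nM, 4 h at 37C with doxycycline. Corrected green/red luminescence ratio normalized to 10 uM MG-132 and basal cell wells; curves fitted.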

[8] = Validation screen for small molecules that induce DNA re-replication in MCF 10A normal breast cells (AID 463097); also: nearly all actives have a fitted effect of over 60% in size; also: potency is read from the fitted curve at half-maximal effect
Outline: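 MCF 10A cells exposed to compound 48 hr at 37 C, 5% CO2, then Hoechst-stained 40 min. Laser-scanning imaging of nuclear DNA content (405 nm ex, 500-530 nm em); re-replication scored as rise in nuclei with elevated fluorescence intensity.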

[9] = target: Ubiquitin carboxyl-terminal hydrolase 2 (Homo sapiens) (UniProt O75604); assay: qHTS Validation Assay for Inhibitors of Ubiquitin-specific Protease USP2a Using CHOP2 as the Reporter (AID 463106)
Outline: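 USP2 core (10 nM final) was preincubated with compound 30 min at RT in pH 8.0 Tris/CaCl2/beta-ME/CHAPS buffer. Ub-CHOP2 and reporter substrate (25 nM final each) were then added, with fluorescence (Ex 485/Em 531) read after 60 min. Data were normalized to NEM full inhibition and fitted to concentration-response curves.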

Ubiquitin carboxyl-terminal hydrolase 2 (Homo sapiens), sequence (O75604 whole entry, looked up): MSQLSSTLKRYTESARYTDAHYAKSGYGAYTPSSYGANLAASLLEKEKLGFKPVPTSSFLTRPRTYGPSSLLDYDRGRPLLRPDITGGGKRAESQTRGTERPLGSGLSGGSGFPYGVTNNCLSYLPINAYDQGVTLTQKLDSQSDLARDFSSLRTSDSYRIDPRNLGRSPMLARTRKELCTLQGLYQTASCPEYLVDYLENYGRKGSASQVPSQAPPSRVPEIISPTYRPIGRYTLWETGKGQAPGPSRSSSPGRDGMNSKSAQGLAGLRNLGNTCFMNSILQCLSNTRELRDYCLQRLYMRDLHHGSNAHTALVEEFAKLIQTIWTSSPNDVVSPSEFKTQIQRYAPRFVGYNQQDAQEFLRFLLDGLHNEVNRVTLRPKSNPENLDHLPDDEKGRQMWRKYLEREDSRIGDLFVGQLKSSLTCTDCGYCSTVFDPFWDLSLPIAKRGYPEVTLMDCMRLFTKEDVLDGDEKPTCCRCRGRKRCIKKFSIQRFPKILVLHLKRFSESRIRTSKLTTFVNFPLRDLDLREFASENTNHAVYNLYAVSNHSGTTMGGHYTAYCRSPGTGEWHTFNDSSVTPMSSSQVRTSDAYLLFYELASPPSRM
DNA polymerase III PolC-type (Bacillus subtilis (strain 168)), sequence (P13267 whole entry, looked up): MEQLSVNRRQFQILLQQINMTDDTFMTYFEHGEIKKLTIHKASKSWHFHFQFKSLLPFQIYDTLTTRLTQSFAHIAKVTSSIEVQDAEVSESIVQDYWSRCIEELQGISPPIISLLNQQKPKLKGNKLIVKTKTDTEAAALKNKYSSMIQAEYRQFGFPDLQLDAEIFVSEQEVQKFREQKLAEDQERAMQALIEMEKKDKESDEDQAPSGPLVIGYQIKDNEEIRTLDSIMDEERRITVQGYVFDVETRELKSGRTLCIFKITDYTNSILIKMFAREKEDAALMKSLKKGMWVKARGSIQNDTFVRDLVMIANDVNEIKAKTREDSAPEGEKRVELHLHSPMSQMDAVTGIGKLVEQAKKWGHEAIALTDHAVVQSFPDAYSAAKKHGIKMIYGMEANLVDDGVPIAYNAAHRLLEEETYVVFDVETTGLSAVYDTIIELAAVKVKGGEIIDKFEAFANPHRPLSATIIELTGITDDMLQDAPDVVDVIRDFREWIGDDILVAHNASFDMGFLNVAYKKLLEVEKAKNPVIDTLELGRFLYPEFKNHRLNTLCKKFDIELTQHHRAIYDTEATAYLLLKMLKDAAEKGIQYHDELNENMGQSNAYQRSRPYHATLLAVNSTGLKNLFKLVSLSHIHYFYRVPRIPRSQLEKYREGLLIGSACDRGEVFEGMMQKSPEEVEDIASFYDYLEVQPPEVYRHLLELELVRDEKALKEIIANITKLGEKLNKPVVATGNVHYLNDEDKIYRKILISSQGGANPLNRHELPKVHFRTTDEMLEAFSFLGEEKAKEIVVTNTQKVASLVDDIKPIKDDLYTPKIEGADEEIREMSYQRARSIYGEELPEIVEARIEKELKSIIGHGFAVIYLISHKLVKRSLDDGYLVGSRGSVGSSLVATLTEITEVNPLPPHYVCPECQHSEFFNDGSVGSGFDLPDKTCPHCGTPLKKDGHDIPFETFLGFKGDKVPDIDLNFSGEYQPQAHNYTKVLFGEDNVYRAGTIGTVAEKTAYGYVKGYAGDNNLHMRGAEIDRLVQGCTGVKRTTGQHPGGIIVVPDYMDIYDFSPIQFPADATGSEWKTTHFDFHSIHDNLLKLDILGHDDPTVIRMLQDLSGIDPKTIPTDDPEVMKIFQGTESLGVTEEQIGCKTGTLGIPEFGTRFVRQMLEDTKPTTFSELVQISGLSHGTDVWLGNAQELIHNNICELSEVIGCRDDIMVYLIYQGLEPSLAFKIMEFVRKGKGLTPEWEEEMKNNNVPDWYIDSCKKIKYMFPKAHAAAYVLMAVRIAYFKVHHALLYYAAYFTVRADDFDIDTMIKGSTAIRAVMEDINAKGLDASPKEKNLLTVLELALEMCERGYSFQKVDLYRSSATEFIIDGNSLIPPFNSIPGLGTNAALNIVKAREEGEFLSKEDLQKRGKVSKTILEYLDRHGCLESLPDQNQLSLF
Tumor susceptibility gene 101 protein (Homo sapiens), sequence (Q99816 whole entry, looked up, the tested form may be a part): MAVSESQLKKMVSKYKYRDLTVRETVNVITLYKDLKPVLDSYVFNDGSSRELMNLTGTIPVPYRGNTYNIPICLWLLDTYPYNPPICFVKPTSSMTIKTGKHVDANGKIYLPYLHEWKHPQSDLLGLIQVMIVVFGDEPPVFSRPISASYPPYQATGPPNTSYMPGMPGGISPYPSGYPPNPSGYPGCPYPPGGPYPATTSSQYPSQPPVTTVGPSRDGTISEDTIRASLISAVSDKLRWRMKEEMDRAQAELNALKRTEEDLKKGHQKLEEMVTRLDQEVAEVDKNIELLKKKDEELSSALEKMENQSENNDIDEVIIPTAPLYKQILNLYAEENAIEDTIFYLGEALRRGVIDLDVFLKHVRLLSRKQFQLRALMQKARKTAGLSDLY

Structure (SMILES)	outcome [1]	Potency [2]	Potency [3]	Potency [4]	Potency [5]	outcome [6]	outcome [7]	Potency [8]	Potency [9]
CN1CC(O)C(O)C(O)C1CO (stereo not drawn)	inactive	inactive	inactive	inactive	inactive	inactive	inactive	–	–
COc1ccccc1N1CCN(CCN(C(=O)c2ccc(F)cc2)c2ccccn2)CC1	inactive	inactive	inactive	–	inactive	inactive	inactive	inactive	inactive
O=C(O)C1CCCNC1 (stereo not drawn)	inactive	inactive	inactive	–	inactive	inactive	inactive	inactive	–
Nc1ncnc2c1ncn2C1CCCO1 (stereo not drawn)	inactive	inactive	inactive	–	inactive	inactive	–	inactive	inactive
N[C@H](C(=O)O)c1cc(O)cc(O)c1	inactive	inactive	inactive	–	inactive	–	inactive	inactive	inactive
C=C1C[C@@]23CC[C@H]4[C@@](C)(CCC[C@@]4(C)C(=O)OC4OC(CO)C(O)C(O)C4O)[C@@H]2CC[C@]1(OC1OC(CO)C(O)C(O)C1OC1OC(CO)C(O)C(O)C1O)C3 (stereo partly drawn)	inactive	inactive	inactive	inactive	inactive	inactive	–	–	–
CCN(CC)CCCCCCCCOC(=O)c1cc(OC)c(OC)c(OC)c1	inactive	inactive	inactive	–	inactive	inactive	–	inactive	inactive
CCC1(O)CC2CN(CCc3c([nH]c4ccccc34)[C@@](C(=O)OC)(c3cc4c(cc3OC)N(C=O)C3[C@]45CCN4CC=C[C@@](CC)([C@@H](OC(C)=O)[C@]3(O)C(=O)OC)[C@H]45)C2)C1 (stereo partly drawn)	inactive	inactive	inactive	–	inactive	–	–	0.0447 µM (active)	inactive
Nc1ncnc2c1c(-c1ccc(Oc3ccccc3)cc1)cn2C1CCCC1	inactive	inactive	inactive	–	inactive	inactive	–	3.16 µM (active)	inactive
NCCCNCCCCNCCCN	inactive	inactive	inactive	–	inactive	–	inactive	inactive	inactive
NS(=O)(=O)c1cccc2c1c([N+](=O)[O-])cc1nc(O)c(O)nc12	inactive	inactive	inactive	–	inactive	inactive	–	inactive	inactive
COC(=O)C1=C(C)NC(C)=C([N+](=O)[O-])C1c1ccccc1C(F)(F)F (stereo not drawn)	inactive	inactive	inactive	–	inactive	–	inactive	inactive	inactive
CN(C)CCC(c1ccc(Br)cc1)c1ccccn1 (stereo not drawn)	inactive	inactive	inactive	–	inactive	inactive	inactive	inactive	inactive
CC[N+](CC)(CC)CC(=O)Nc1c(C)cccc1C	inactive	inactive	inactive	–	inactive	inactive	inactive	inactive	inactive
CN1CCC2(CCN3CCc4c(oc5ccccc45)C3C2)N(C)C1=O (stereo not drawn)	inactive	inactive	inactive	–	inactive	inactive	inactive	inactive	inactive
CC(=O)SC1CC2=CC(=O)CC[C@]2(C)C2CC[C@@]3(C)C(CC[C@@]34CCC(=O)O4)C12 (stereo partly drawn)	inactive	inactive	inactive	–	inactive	inactive	inactive	–	inactive
O=C(c1ccc2c(c1)OCCO2)N1CCCCC1	inactive	inactive	–	inactive	inactive	–	inactive	inactive	inactive
Cn1ccnc1	inactive	inactive	–	inactive	inactive	inactive	inactive	inactive	inactive
N=C(N)c1ccccc1	inactive	inactive	–	inactive	inactive	inactive	inactive	inactive	inactive
O=[N+]([O-])c1cccc2c(Br)[nH]nc12	inactive	inactive	–	inactive	inactive	–	inactive	inactive	inactive

Structure (SMILES)	outcome [1]	Potency [2]	Potency [3]	Potency [4]	Potency [5]	outcome [6]	outcome [7]	Potency [8]	Potency [9]
COC(=O)C(C)(N)Cc1ccc(O)cc1 (stereo not drawn)	inactive	inactive	–	inactive	inactive	–	inactive	inactive	inactive
CC(C)NC[C@H](O)COc1cccc2ccccc12	inactive	inactive	inactive	–	inactive	inactive	inactive	–	–
O=c1ccn([C@@H]2O[C@H](COP(=O)(O)OP(=O)(O)O)[C@@H](O)[C@H]2O)c(=O)[nH]1	inactive	inactive	–	inactive	inactive	inactive	inactive	inactive	inactive
NCCCCN	inactive	inactive	–	inactive	inactive	inactive	inactive	inactive	inactive
CCCC[C@@]1(C2CCCC2)Cc2cc(OCC(=O)O)c(Cl)c(Cl)c2C1=O	inactive	inactive	inactive	–	inactive	inactive	inactive	–	inactive
NC(Cc1cccc(-c2ccccc2CP(=O)(O)O)c1)C(=O)O (stereo not drawn)	inactive	inactive	inactive	–	inactive	–	inactive	inactive	–
CC(=O)O[C@H]1Cc2ccccc2N(C(N)=O)c2ccccc21	inactive	inactive	inactive	–	inactive	inactive	inactive	–	inactive
Cc1nc(N=Nc2cc(S(=O)(=O)O)c3cc([N+](=O)[O-])cc(S(=O)(=O)O)c3c2)c(COP(=O)(O)O)c(C=O)c1O	inactive	inactive	–	inactive	–	inactive	inactive	inactive	inactive
C[C@](Cc1ccc(O)c(O)c1)(NN)C(=O)O	inactive	inactive	inactive	–	inactive	inactive	inactive	–	inactive
CC[n+]1c(/C=C/C=C2/N(C)c3ccccc3C2(C)C)sc2ccccc21	inactive	inactive	0.0521 µM (active)	–	inactive	–	–	–	–
O=C(O)C1CCNCC1	inactive	inactive	–	inactive	inactive	–	inactive	inactive	inactive
CC(C)(C)c1ccc(/C=C/C(=O)Nc2ccc3c(c2)OCCO3)cc1	inactive	inactive	inactive	–	inactive	inactive	–	–	inactive
NOCC(=O)O	inactive	inactive	–	inactive	inactive	–	inactive	inactive	–
OCC1NCC(O)C(O)C1O (stereo not drawn)	inactive	inactive	–	inactive	inactive	inactive	inactive	inactive	inactive
COc1ccc(-c2cc3ncc(C)n3c(Nc3ncccc3C(N)=O)n2)cc1OC	inactive	inactive	inactive	–	inactive	inactive	–	–	inactive
CC(C)[C@@H]1CC[C@@H](C)C[C@@H]1P(=O)(c1ccccc1)c1ccccc1	inactive	inactive	inactive	–	inactive	inactive	inactive	–	inactive
COc1ccc2c(c1)c(CC(=O)O)c(C)n2Cc1ccc(Cl)cc1	inactive	inactive	–	inactive	inactive	inactive	inactive	inactive	inactive
Oc1ccc(/C=C/c2ccc(/C=C/c3ccc(O)cc3)c(Br)c2)cc1	inactive	inactive	inactive	–	inactive	–	–	–	inactive
CC1CCN=C(N)S1 (stereo not drawn)	inactive	inactive	–	inactive	inactive	inactive	inactive	inactive	–
O=c1cc(-c2ccccc2F)[nH]c2cc3c(cc12)OCO3	inactive	inactive	inactive	–	inactive	inactive	–	–	inactive

Structure (SMILES)	outcome [1]	Potency [2]	Potency [3]	Potency [4]	Potency [5]	outcome [6]	outcome [7]	Potency [8]	Potency [9]
CN1CCCC1CCOC(C)(c1ccccc1)c1ccc(Cl)cc1 (stereo not drawn)	inactive	inactive	14.7 µM (active)	–	inactive	inactive	–	–	inactive
O=C1Nc2ccc(I)cc2/C1=C/c1cc(Br)c(O)c(Br)c1	inactive	inactive	inactive	–	21.2 µM (active)	inactive	–	–	–
O=C(O)C1=CCNCC1	inactive	inactive	–	inactive	inactive	inactive	inactive	inactive	inactive
C=CCNc1ncnc2ccc(Br)cc12	inactive	inactive	inactive	–	inactive	inactive	–	–	inactive
CN(C)C(=O)/N=N/C(=O)N(C)C	inactive	inactive	–	inactive	inactive	inactive	inactive	inactive	inactive
N#CC(C#N)=C(N)/C(C#N)=C/c1ccc(O)cc1	inactive	inactive	inactive	–	inactive	–	inactive	inactive	–
CCc1ccc2c(-c3cccc(Cl)c3)nc(=O)n(CC)c2n1	inactive	inactive	inactive	–	inactive	inactive	–	–	inactive
CCCn1c(=O)c2c(ncn2C)n(CCC)c1=O	inactive	inactive	–	inactive	inactive	inactive	inactive	inactive	inactive
Nc1ccc(-c2ccc3ccccc3n2)cc1	inactive	inactive	–	inactive	inactive	inactive	inactive	12.6 µM (active)	inactive
NC(=O)c1cc[n+](CC2=C(C(=O)O)N3C(=O)[C@@H](NC(=O)[C@@H](c4ccccc4)S(=O)(=O)[O-])[C@H]3SC2)cc1	inactive	inactive	–	inactive	inactive	inactive	inactive	inactive	inactive
CC(=O)NNC(=O)N1Cc2ccccc2Oc2ccc(Cl)cc21	inactive	inactive	–	inactive	inactive	inactive	inactive	inactive	inactive
CC[C@@H]1Cc2cc(O)ccc2C2=C1c1ccc(O)cc1C[C@H]2CC	inactive	inactive	inactive	–	inactive	inactive	–	–	–
CC(=O)[C@H]1CCC2C3CC=C4C[C@@H](OS(=O)(=O)O)CC[C@]4(C)C3CC[C@@]21C (stereo partly drawn)	inactive	inactive	–	inactive	inactive	–	inactive	inactive	inactive
O[Si](CCCN1CCCCC1)(c1ccc(F)cc1)C1CCCCC1 (stereo not drawn)	inactive	inactive	–	–	inactive	–	inactive	inactive	inactive
CC1CNCCN1S(=O)(=O)c1cccc2cnccc12 (stereo not drawn)	inactive	inactive	–	–	inactive	inactive	–	–	inactive
CC(C)(C)c1cc(/C=C(\C#N)C(N)=S)cc(C(C)(C)C)c1O	inactive	inactive	–	–	inactive	inactive	–	3.16 µM (active)	inactive
C[C@@]1(C2CCCC2)Cc2cc(OCC(=O)O)c(Cl)c(Cl)c2C1=O	inactive	inactive	–	–	inactive	inactive	inactive	inactive	inactive
NC(N)=N[C@@H](CCC(=O)O)C(=O)O	inactive	–	inactive	inactive	inactive	inactive	inactive	inactive	inactive
